PubChem BioAssay (NCATS)
Records with an inconclusive call do not appear. Entries that show only a call come without a potency. Active and inactive are the calls of the source. Unless noted, calls come from the whole dose curve; as a rule, active = well fitted curve in the direction sought with a large enough effect; inconclusive = small, poorly fitted or top-dose-only effect, or another doubt; inactive = no such curve, though single readings can be large; an effect the other way counts as inactive or inconclusive.

Columns and labels:
[1] = qHTS assay for measurement of the activity of small molecule inhibitors on Zika virus induced Caspase-3 activity in human iPSC derived neural progenitor cells (hNPCs) (AID 1224857); note: nearly all actives have a fitted effect of over 65% in size
How it was run: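 After overnight (16–20 h) culture at 350 cells/well, hNPCs get compound, then ZIKV 2 FFU/cell one hour later. Six hours on, Caspase-Glo 3/7 is added and luminescence measured.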

[2] = qHTS assay for measurement of the activity of small molecule inhibitors on Zika virus induced Caspase-3 activity in human astrocytoma cells (AID 1224859)
How it was run: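 Inhibition of Zika-induced caspase-3/7 activity: SNB-19 cells, 1 h compound pretreatment, ZIKV 2 FFU/cell for 6 h at 37 C, Caspase-Glo luminescence read-out.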

[3] = qHTS assay to identify small molecule inhibitors of chordoma cells - UCH-1 (AID 1259355); note: nearly all actives have a fitted effect of over 55% in size; note: potency is the fitted concentration of half-maximal effect; series mostly up to about 46 µM
How it was run: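 Screening used approved and investigational drugs in 15-point titration against 800 seeded cells per well. A fixed combination of auranofin with camptothecin, doxorubicin, rubitecan and topotecan followed compound addition, and growth was scored by CellTiter-Glo after 48hr.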

[4] = qHTS assay to identify small molecule inhibitors of chordoma cells - UCH-2 (AID 1259356); note: series mostly up to about 46 µM
[5] = P-glycoprotein substrates identified in KB-8-5-11 adenocarcinoma cell line, qHTS therapeutic library screen (AID 1346987); note: nearly all actives have a fitted effect of over 65% in size; note: potency is the fitted concentration of half-maximal effect
How it was run: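 Human cervical adenocarcinoma KB-8-5-11 cells, selected in colchicine to over-express P-gp and assayed without it, were exposed for 72 h to titrated compounds. An ATP-based luminescent viability signal gave AC50.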

[6] = Natriuretic polypeptide receptor (hNpr1) antagonism - Pilot counterscreen GloSensor control cell line (AID 1347045; calls by dose curve; note: series mostly up to about 38 µM)
How it was run: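 The SNP-driven cGMP luminescence signal (50 uM, 20 min, room temperature) was measured in GloSensor HEK293 control cells. Compounds were tested as a LOPAC titration series and preincubated for 30-50 min.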

[7] = NS1 protein of Zika virus - qHTS assay to identify small molecule inhibitors in human HEK 293 cells (AID 1347053); note: series mostly up to about 46 µM; nearly all actives have a fitted effect of over 55% in size
How it was run: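 Compound-treated (1 h pre-infection) HEK 293 cells infected with ZIKV MR766, MOI = 0.5; after 24 h at 37 C, NS1 read by TR-FRET; data normalized to uninfected and infected controls.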

| Structure (SMILES) | outcome [1] | outcome [2] | Potency [3] | Potency [4] | Potency [5] | outcome [6] | Potency [7] |
| --- | --- | --- | --- | --- | --- | --- | --- |
| CC(C)C[C@H]1C(=O)N2CCC[C@H]2[C@]2(O)O[C@](NC(=O)[C@@H]3C=C4c5cccc6[nH]c(Br)c(c56)C[C@H]4N(C)C3)(C(C)C)C(=O)N12 | inactive | inactive | inactive | – | – | – | – |
| CC(Cc1ccccc1)(NC(=O)CN)c1ccccc1 (centres undefined) | inactive | inactive | inactive | inactive | inactive | – | – |
| O=C(O)c1cc2cc(Cc3cccnc3)ccc2o1 | inactive | inactive | inactive | inactive | inactive | inactive | inactive |
| C[C@@H]1C(=O)NC2=Nc3cccc(Cl)c3CN21 | inactive | inactive | inactive | inactive | 0.82 µM (active) | inactive | inactive |
| COc1cc(C=C2CCC/C(=C\c3ccc(O)c(OC)c3)C2=O)ccc1O | inactive | inactive | 31.6 µM (active) | inactive | 25.9 µM (active) | – | – |
| N[C@H](CO)C(=O)O | inactive | inactive | inactive | inactive | inactive | inactive | inactive |
| Oc1c(I)cc(Cl)c2cccnc12 | inactive | inactive | – | – | – | – | – |
| COc1cccc2c1C(=O)c1c(O)c3c(c(O)c1C2=O)C[C@@](O)(C(C)=O)C[C@@H]3O[C@H]1C[C@H](N)[C@H](O)[C@H](C)O1 | inactive | inactive | 1.78 µM (active) | – | – | – | – |
| CCCCC(CC)CN=C(N)NC(N)=NCCCCCCN=C(N)NC(N)=NCC(CC)CCCC (centres undefined) | inactive | inactive | – | – | – | – | – |
| O=C1CCC(c2ccc(-n3ccnc3)cc2)=NN1 | inactive | inactive | inactive | inactive | 1.46 µM (active) | inactive | inactive |
| O=C(N/N=C/c1ccccc1O)c1ccncc1 | inactive | inactive | inactive | inactive | inactive | – | – |
| CN(C(=O)CN(CCO)CC(=O)N(C)C(C)(C)Cc1ccccc1)C(C)(C)Cc1ccccc1 | inactive | inactive | inactive | inactive | – | – | – |
| CC1=C(C(=O)O)N2C(=O)[C@@H](NC(=O)[C@H](N)c3ccc(O)cc3)[C@H]2SC1 | inactive | inactive | inactive | inactive | – | – | – |
| Clc1ccc2c(c1)CCc1cccnc1C2=C1CCNCC1 | inactive | inactive | inactive | inactive | – | – | – |
| CC/C(=C(/CC)c1ccc(O)cc1)c1ccc(O)cc1 | inactive | inactive | inactive | inactive | – | – | – |
| CCN(CC)CCOc1ccc(C(O)(Cc2ccc(Cl)cc2)c2ccc(C)cc2)cc1 (centres undefined) | inactive | inactive | inactive | – | – | – | – |

| Structure (SMILES) | outcome [1] | outcome [2] | Potency [3] | Potency [4] | Potency [5] | outcome [6] | Potency [7] |
| --- | --- | --- | --- | --- | --- | --- | --- |
| CCCCCCCCCCCCCCCC[N+](C)(C)CC | inactive | inactive | inactive | – | – | – | – |
| C1CCc2nnnn2CC1 | inactive | inactive | inactive | inactive | inactive | inactive | inactive |
| CCCCOc1ccc(C(=O)CCN2CCCCC2)cc1 | inactive | inactive | inactive | – | – | – | – |
| COc1cc(N)c(Cl)cc1C(=O)NC1CCN(CCCOc2ccc(F)cc2)CC1OC (centres undefined) | inactive | inactive | inactive | inactive | – | – | – |
| CN(C/C=C/c1ccccc1)Cc1cccc2ccccc12 | inactive | inactive | inactive | inactive | inactive | – | – |
| Nc1cc(Cl)c(NC2=NCCN2)c(Cl)c1 | inactive | inactive | inactive | inactive | inactive | inactive | – |
| CCCCCCc1ccc(O)cc1O | inactive | inactive | inactive | inactive | inactive | – | – |
| Cc1c(C)n(CCN(C)C)c2ccc(C(=O)OCCN(C)C)cc12 | inactive | inactive | inactive | – | – | – | – |
| C[C@@H]1CN(CCCn2c3ccccc3c3ccccc32)C[C@H](C)N1 | inactive | inactive | inactive | inactive | 14.6 µM (active) | – | – |
| C[n+]1c2cc(N)ccc2cc2ccc(N)cc21 (tested in a mixture with another compound) | inactive | inactive | 15.8 µM (active) | – | – | – | – |
| Cc1c(F)c(N2CCNC(C)C2)cc2c1c(=O)c(C(=O)O)cn2C1CC1 (centres undefined) | inactive | inactive | inactive | inactive | – | – | – |
| CCCCC1=NC2(CCCC2)C(=O)N1Cc1ccc(-c2ccccc2-c2nn[nH]n2)cc1 | inactive | inactive | inactive | inactive | – | – | – |
| Cc1ccnc(NS(=O)(=O)c2ccc(N)cc2)n1 | inactive | inactive | inactive | inactive | – | – | – |
| CN1CCCC(CC2c3ccccc3Sc3ccccc32)C1 (centres undefined) | inactive | inactive | inactive | inactive | – | – | – |
| CC(C)COC(=O)OCN1C(=O)CN(CCN2CC(=O)N(COC(=O)OCC(C)C)C(=O)C2)CC1=O | inactive | inactive | inactive | inactive | inactive | inactive | inactive |
| CCCCCCCCCCOCC(O)CN (centres undefined) | inactive | inactive | inactive | inactive | inactive | – | – |
